Source: PubChem BioAssay (NCI)
About 83,000 compounds went through this panel and 20% of them were active in at least one assay; those are over-represented in the sample as a whole.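 The test compound was applied at a single concentration to cells in 96-well plates for 48 hours, and percent growth was recorded.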 Calls of active or inactive are those of the source. How the source made its calls: active means growth percent below 10; inactive means the rest.

Key:
Experiment in all cases: NCI-60 one-dose screen, 48 h (100 = growth as untreated, 0 = no growth, -100 = all killed)
Conditions in all cases: 10 µM
[1] = tested on: DU-145 prostate
[2] = tested on: K-562 leukemia
[3] = tested on: MALME-3M melanoma
[4] = tested on: MDA-MB-231 breast
[5] = tested on: RXF 393 renal
[6] = tested on: SF-268 CNS
[7] = tested on: SF-295 CNS
[8] = tested on: SF-539 CNS
[9] = tested on: UACC-257 melanoma
[10] = tested on: M14 melanoma
[11] = tested on: HCT-15 colon
[12] = tested on: HT29 colon
[13] = tested on: SNB-75 CNS
[14] = tested on: SNB-19 CNS
[15] = tested on: PC-3 prostate
[16] = tested on: SK-MEL-5 melanoma
[17] = tested on: UACC-62 melanoma
[18] = tested on: LOX IMVI melanoma
[19] = tested on: SK-MEL-28 melanoma
[20] = tested on: U251 CNS

Measured: growth

O=C(Nc1cc([N+](=O)[O-])c2[nH]c(=O)c3ccccc3c2c1)C(F)(F)F
inactive: [1] 97.1% | [2] 84.6% | [3] 83.7% | [4] 88.6% | [5] 76.7% | [6] 86.7% | [7] 80.8% | [8] 93.6% | [9] 93.4% | [10] 107% | [11] 81% | [12] 90.4% | [13] 89.3% | [14] 87.1% | [15] 94.4% | [16] 91% | [17] 81.7% | [18] 68% | [19] 114%

Cc1c(Cl)cccc1NC(=O)CN1CCOCC1
inactive: [1] 102% | [2] 91.6% | [3] 92.6% | [4] 106% | [5] 117% | [6] 97.1% | [7] 99.3% | [8] 106% | [9] 108% | [10] 94.9% | [11] 99% | [12] 84.2% | [13] 88.9% | [14] 117% | [20] 106% | [15] 102% | [18] 97.4% | [19] 109%

O=C1CCn2c1c(O)c1ccccc1c2=O
inactive: [1] 114% | [2] 130% | [3] 124% | [4] 115% | [5] 111% | [6] 114% | [7] 97.2% | [8] 113% | [9] 99.8% | [10] 107% | [11] 114% | [12] 108% | [13] 86.6% | [14] 110% | [15] 100% | [16] 103% | [17] 113% | [18] 107% | [19] 107%

COc1ccc(-c2nn(-c3cccc(Cl)c3)cc2-c2c(C#N)c(=O)n3[nH]c(-c4ccc(C)cc4)nc3c2C#N)cc1
inactive: [1] 28.4% | [3] 21.4% | [5] 28.2% | [6] 35.8% | [7] 23.6% | [8] 34.8% | [9] 96.9% | [11] 65.2% | [13] 36.4% | [14] 64.2% | [15] 68.6% | [16] 68.6% | [17] 57.1% | [18] 39.7% | [19] 92.3%
active: [2] 4.62% | [4] -2.7% | [10] -10.9% | [12] 5.33%

COC(=O)c1c[nH]c2cc(OC(C)C)c(OC(C)C)cc2c1=O
active: [20] 6.2%
inactive: [1] 110% | [2] 98.9% | [3] 125% | [4] 109% | [5] 94.7% | [6] 104% | [7] 105% | [8] 91% | [9] 87.6% | [10] 108% | [11] 101% | [12] 95.6% | [14] 105% | [15] 93.1% | [16] 98.3% | [17] 106% | [18] 95.9% | [19] 117%

Cc1cc(C)nc(NS(=O)(=O)c2ccc(Nc3nc4nc(NCc5ccccc5)nc(-c5ccc(O)cc5)c4c(=O)[nH]3)cc2)n1
active: [3] -12.6% | [5] -1.77% | [15] 1.02% | [16] 4.9%
inactive: [1] 33% | [2] 37.8% | [4] 29.2% | [6] 27.8% | [7] 27.3% | [8] 39.9% | [9] 66.1% | [11] 18.5% | [12] 32.2% | [13] 48.2% | [14] 28.2% | [20] 11.9% | [17] 21.8% | [18] 23.4% | [19] 32.7%

O=C(/C=C/c1cccc(B(O)O)c1)c1cccc(B(O)O)c1
active: [1] -69.4% | [4] -9.31% | [5] -86.7% | [6] -28.5% | [7] -14.6% | [8] -30.8% | [9] -11% | [10] -56.3% | [11] -40.4% | [12] -46.5% | [18] -85.6% | [19] -21.4%
inactive: [2] 11.5% | [3] 26.4% | [13] 45.3% | [14] 43.9% | [15] 26.1% | [16] 22.1%

COc1ccc(-c2nn(-c3cccc(Cl)c3)cc2-c2cc(-c3cccs3)[nH]c(=S)n2)cc1
active: [7] 8.31%
inactive: [1] 74.6% | [2] 28.3% | [3] 31.1% | [4] 83.3% | [5] 56.7% | [6] 61.6% | [8] 69.3% | [9] 88.6% | [10] 33.6% | [11] 45.7% | [12] 62.2% | [13] 67.4% | [14] 44.7% | [15] 48.5% | [16] 52.2% | [17] 44.9% | [18] 43.4% | [19] 57.3%

Cc1cc(O)ccc1C1=NN(c2ccc(S(C)(=O)=O)cc2)C(=O)CC1
inactive: [1] 92.2% | [2] 20.6% | [3] 52.7% | [4] 74.8% | [5] 81.2% | [6] 80.3% | [7] 32.1% | [8] 73.8% | [9] 93% | [10] 49.2% | [11] 44.9% | [12] 38.9% | [13] 75.2% | [14] 78.2% | [15] 77.9% | [16] 68.3% | [17] 52.9% | [18] 67.5% | [19] 81.2%
